High-throughput results as filed in PubChem BioAssay.
A selection: hits, their analogues and other compounds. The true share with any hit is near 32%.
CYP2C19 act – activators of human cytochrome P450 2C19. 96,000 tested, under 10 active. activation factor at 5 µM. recombinant CYP2C19, luciferin-H EGE luminescence; stronger effect = higher value; 0 = fully inhibited enzyme, 1 = untreated enzyme. P33261;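 active = activation factor of at least 2 at 5 µM in the primary screen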
CYP2C9 inhib – inhibitors of human CYP2C9 | P11712 | CYP2C9 Supersomes, luciferin-H conversion, luminescence | inhibition, % at 5 µM | 96,000 tested, 20% active;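 active = blocking of liver enzyme CYP2C9 beyond about 50% at 5 µM, limit read from the data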
Target sequence (P11712 whole entry, looked up): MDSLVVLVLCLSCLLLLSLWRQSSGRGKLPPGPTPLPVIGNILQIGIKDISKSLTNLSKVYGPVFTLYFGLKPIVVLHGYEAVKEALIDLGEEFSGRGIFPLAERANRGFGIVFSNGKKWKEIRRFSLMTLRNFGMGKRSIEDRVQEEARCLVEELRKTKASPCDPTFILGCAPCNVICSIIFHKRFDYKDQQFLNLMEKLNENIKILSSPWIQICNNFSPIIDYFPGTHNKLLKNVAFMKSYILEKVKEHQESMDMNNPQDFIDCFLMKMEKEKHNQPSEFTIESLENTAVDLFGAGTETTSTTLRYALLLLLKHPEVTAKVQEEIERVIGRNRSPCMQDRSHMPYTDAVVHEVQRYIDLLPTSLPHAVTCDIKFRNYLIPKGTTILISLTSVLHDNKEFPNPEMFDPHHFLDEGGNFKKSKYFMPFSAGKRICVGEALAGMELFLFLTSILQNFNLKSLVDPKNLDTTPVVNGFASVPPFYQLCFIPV
PostGolgi yeast – growth inhibition of a yeast mutant, post-Golgi transport screen | post-Golgi transport phenotypic cell assay | inhibition, % at 10 µM | 98,000 tested, 0.9% active | AID 739;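 note: yeast cells grown in 1536-well plates; yeast grown about 18 h at 30C before absorbance read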
CYP2C9 act – activators of human CYP2C9; activation factor at 5 µM; 96,000 tested, 1.4% active; AID 1024; recombinant CYP2C9, luciferin-H conversion, luminescence; stronger effect = higher value; factor 1 = untreated enzyme, 0 = blocked; P11712;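 active = activation factor of 2 or more for CYP2C9 at a 5 µM dose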
PostGolgi ctrl – yeast control strain growth, post-Golgi counter-screen | efflux-deficient yeast background strain, growth absorbance A615, 16 h | 98,000 tested, 5% active | inhibition, % at 10 µM | AID 738
CYP2C19 inhib – inhibitors of human CYP2C19. P33261. 96,000 tested, 21% active. inhibition, % at 5 µM. AID 778. CYP2C19 Supersomes, luciferin-H EGE luminescence, 30 min;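 active = CYP2C19 inhibition above a set limit at 5 µM in the primary screen, cut at about 50% in these data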
Each line names hits and unclear results; the compound was inactive in the other large screens. Cut-off read from the data, not from the text of the source, unless noted: active = inhibition above about 30%; inactive = the rest.

CCCCn1nnnc1NCc1ccc(OC)c(OC)c1OC	CYP2C19 inhib 70.5
Cc1ccc(C)c(NC(=O)c2nnn(Cc3ccccc3)c2N)c1	none
COc1ccc(-c2nc(CS(=O)CC(=O)NCc3ccc4c(c3)OCO4)c(C)o2)cc1 (configuration not stated)	none
O=c1ccccn1Cc1c(Cl)cccc1Cl	none
Cc1cc(C)c2cc(CN(CCO)C(=O)Nc3ccc(Cl)cc3)c(=O)[nH]c2c1	PostGolgi ctrl 47.4
COc1cccc(C(=O)N(C)c2nnc(-c3ccncc3)s2)c1	CYP2C9 inhib 89.3, CYP2C19 inhib 100.0
COc1cc(/C=N\Nc2ccc([N+](=O)[O-])cc2)ccc1OCC(=O)Nc1ccc(C)c(C)c1	none
COc1ccc(CN(CCN(C)C)Cc2ccccc2)c(OC)c1	CYP2C19 inhib 82
CC(=O)Nc1nc(C)nc(C)c1C(C)=O	none
Cc1nc2cc(N3CCN(C)CC3)c(NC(=O)Cc3ccccc3)cc2c(=O)n1Cc1ccccc1	CYP2C9 inhib 66.6, CYP2C19 inhib 66.9
CC(C)C(C(=O)Nc1sc2c(c1C#N)CCCCC2)N1C(=O)c2ccccc2C1=O (configuration not stated)	CYP2C9 inhib 63.6
COCCn1c(SCC(=O)Nc2ccc3c(c2)OCCO3)nnc1-c1c[nH]c2ccccc12	CYP2C9 inhib 58.4
Cc1ccc(-c2c3c(nc4sc(C(N)=O)c(N)c24)CCC3)cc1	PostGolgi ctrl 50
CCc1nc2ccccc2c(C(=O)OCC(=O)Nc2ccc(S(=O)(=O)N3CCOCC3)cc2)c1C	CYP2C9 inhib 54
CCCOc1ccc(Cc2nn[nH]n2)cc1	CYP2C19 inhib 51
Cc1cccc(NC(=O)CSc2ncnc3nc[nH]c23)c1	none
O=C(CCCn1c(SCC(=O)NCC2CCCO2)nc2ccccc2c1=O)NCc1ccccc1 (configuration not stated)	CYP2C9 inhib 56
COc1nc(OC)nc(N2CCC(C(=O)NCC3CCCCC3)CC2)n1	none
COC(=O)Nc1ccc2c(c1)N(C(=O)CCN1CCOCC1)c1ccccc1S2	none
CN1CCN(S(=O)(=O)c2ccc(Sc3nc4ccccc4[nH]3)c3nsnc23)CC1	none
CCn1cc(C(=O)O)c(=O)c2cnc(N3CCN(C(=O)Nc4cccc5ccccc45)CC3)nc21	none (no result: PostGolgi yeast, PostGolgi ctrl)
Cc1cc(C)cc(N(CC(=O)NC2CCCCC2)C(=O)CCC(=O)Nc2cc(C)ccn2)c1	none (no result: PostGolgi yeast, PostGolgi ctrl)
Cc1cc(C(=O)OCC(=O)Nc2ccc(F)cc2F)c(C)o1	CYP2C19 inhib 56
Cc1ccc(OCC(=O)NNC(=O)c2cc3ccccc3o2)cc1C	none
Cc1ccc(C)c(OCC(=O)Nc2nonc2NC(=O)COc2cc(C)ccc2C)c1	CYP2C9 inhib 77
COc1ccc(/C(O)=C2/C(=O)C(=O)N(CCN3CCOCC3)C2c2ccccn2)cc1 (configuration not stated)	none
C=CCn1c(=O)n2ncnc2c2c3c(sc21)CCCC3	none
CN=CC1=C(O)c2ccccc2C1=O	none
Cc1cc2oc(C(=O)N(Cc3ccccc3)C3CCS(=O)(=O)C3)cc(=O)c2cc1Cl (configuration not stated)	CYP2C9 inhib 80, CYP2C19 inhib 62
COc1ccc(C(=O)Nc2ccccc2N2CCN(C(=O)C(C)C)CC2)cc1Cl	none (no result: CYP2C19 act, CYP2C9 inhib, CYP2C9 act, CYP2C19 inhib)
c1ccc(-c2nnc(SCc3nc4ccccc4[nH]3)n2Cc2ccco2)nc1	CYP2C9 inhib 90, CYP2C19 inhib 51
CCC(=O)N1CCc2cc(S(=O)(=O)NCCCN(CC)Cc3ccccc3)ccc21	none
COc1ccc2cc3cc(C(=O)NCCN4CCN(Cc5ccccc5)CC4)oc3nc2c1	none
Cc1cccc(OCc2nc(-c3nonc3N)no2)c1C	CYP2C19 inhib 66
CCc1cc(C(=O)OC)c(NC(=O)CCCC(=O)O)s1	none
COc1ccc(CN2CCCCC2c2cccnc2)c(OC)c1C (configuration not stated)	none (no result: PostGolgi yeast, PostGolgi ctrl)
CC(=O)Nc1ccc(NC(=O)C/C(C)=N/NC(=O)C(=O)N2CCCC2)cc1	none
Cc1ccc(OCC(=O)Nc2ccc(N3CCCC3)cc2)cc1C	none
COc1cc(-c2nc3ccccc3s2)ccc1O	none
CC12CCC(C(=O)N(Cc3ccccc3)Cc3ccccc3)(OC1=O)C2(C)C (configuration not stated)	PostGolgi ctrl 38
O=C(COc1ccc2ccccc2c1Br)Nc1ncn[nH]1	CYP2C19 inhib 56
Cc1cc(C(=O)N2CCCCCC2)cs1	CYP2C19 inhib 57.9
O=C(Nc1ccc(S(=O)(=O)NCCc2ccccc2)cc1)c1ccc(Br)o1	none
